Results reported in PubChem BioAssay AID1259418 (Broad Institute, 2018).
Among all 3,400 compounds or so, about 840 (25%) were called active. Not shown: some 11% with an inconclusive outcome. These entries were drawn from the full list. Results with a measured potency or affinity are listed apart. Unmarked numbers belong to inactive results.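 How the source made its calls: active means fitted half-maximal concentration of signal decrease at or below twice the sample's top tested concentration; inconclusive means flat curve between -70 and -30 percent, or poor fit; inactive means flat within 30 percent, signal rise, or potency above limit.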

experiment: T. gondii growth inhibition with IFN-gamma, dose response, cell-based, ME49Luc, HeLa, luciferase, 72 h (AID 1259418); settings: T. gondii ME49Luc in IFN-y HeLa, stronger effect = lower value, -100% = high-dose IFN-γ control wells; at 19.5 µM unless noted

Row | Structure (SMILES) | max activity
1 | COc1ccc(NC(=O)Nc2ccc(-c3nc(-c4ccc(C)cc4)co3)cc2)cc1Cl | 83.9%
2 | COc1cccc(NC(=O)CCC2Nc3c4ccccc4nc(=S)n3C2=O)c1 (centres undefined) | 16.8% [at 0.68 µM]
3 | Cc1ccc(Cl)cc1N(CC(=O)Nc1c(F)cccc1F)S(C)(=O)=O | 6.87%
4 | Cc1sc(-c2nc(C(C)C)cs2)cc1S(=O)(=O)N1CCC(C)CC1 | 11.7%
5 | Cc1ccccc1-c1nc(CN2CCN(C(=O)Nc3cccc(Cl)c3)CC2)c(C)o1 | 10.5% [at 5 µM]
6 | Cc1ccc(-c2nc3c(s2)CN(C(=O)Nc2cccc(C)c2C)CC3)cc1 | 22.5% [at 5 µM]
7 | CC(=O)NCCNC(=O)CC1Nc2c3ccccc3nc(=S)n2C1=O (centres undefined) | 32%
8 | COc1ccccc1CNc1nc(-c2ccc(Cl)cc2)nc2ccccc12 | 9.39% [at 0.35 µM]
9 | Cc1oc(-c2ccccc2)nc1Cn1nnc(-c2nc(-c3cccc(Br)c3)no2)c1C | 5.37% [at 0.16 µM]
10 | Cc1nc(CCNC(=O)C2CCN(S(=O)(=O)c3cccc(Cl)c3C)CC2)cs1 | -10.4% [at 5 µM]
11 | CCCCc1ccc(Nc2ncnc3c2cnn3-c2ccc(OC)cc2)cc1 | 8.01% [at 5 µM]
12 | Cc1cccc(C)c1NC(=O)CN1CCC2(CC1)N=C(c1cccc(F)c1)C(=O)N2 | 21.4% [at 0.35 µM]
13 | COc1cc(NC(=O)COc2nc(C)nc3ccccc23)cc(OC)c1OC | 39.1% [at 0.35 µM]
14 | O=S(=O)(c1ccccc1F)N1CCC(c2nc3ccc(-c4ccncc4)cn3n2)CC1 | -8.38% [at 0.16 µM]
15 | O=C(C1CCOCC1)N1CC(=O)N2[C@@H](CO)[C@H](c3ccc(/C=C/c4ccccc4)cc3)[C@@H]2C1 | 16.6%
16 | CC(C)NC(=O)N1CC(=O)N2[C@H](CO)[C@H](c3ccc(/C=C/c4ccccc4)cc3)[C@@H]2C1 | 15.1%
17 | CC(C)c1ccc(-c2nc3c([nH]2)c(=O)n(C)c(=O)n3C)cc1 | 36.8%
18 | COc1ccc(-c2nc(N3CCN(c4ccccc4OC)CC3)c3ccccc3n2)cc1 | -19.4% [at 0.35 µM]
19 | COc1ccc(-c2nc(N3CCN(c4ccccc4F)CC3)c3ccccc3n2)cc1 | -17% [at 0.35 µM]
20 | COc1ccc(CCNc2ncnc3c2cnn3-c2ccc(C)cc2C)cc1OC | -45% [at 0.16 µM]
21 | CCc1nc(OCC(=O)Nc2ccc(F)cc2)c2ccccc2n1 | 24.6% [at 0.35 µM]
22 | COc1ccc(-c2nc(Cn3c(=O)c4c(C)cc(C)nc4n(-c4ccccc4)c3=O)c(C)o2)cc1OC | -11.3% [at 1.35 µM]
23 | COc1ccc(NC(=O)CN2CCC3(CC2)N=C(c2ccc(Cl)cc2)C(=O)N3)cc1 | -12.9% [at 0.68 µM]
24 | Cc1ccc(NC(=O)CN2CCC3(CC2)N=C(c2cccc(F)c2)C(=O)N3)cc1F | -40.4%
25 | CCc1ccccc1NC(=O)N1CCc2nc(-c3ccc(OC)c(OC)c3)sc2C1 | 6.34%
26 | CCC(=O)N1CCC2(CC1)Nc1ccc(C)c(C)c1-n1cccc12 | -7.02% [at 5 µM]
27 | Cc1nc(OCC(=O)Nc2cc(F)ccc2C)c2ccccc2n1 | 23.1% [at 10 µM]

Row | Structure (SMILES) | max activity
28 | Cc1ccc(-c2coc(-c3ccc(NC(=O)c4ccc(F)cc4)cc3)n2)cc1 | 95.6%
29 | COc1ccccc1NC(=O)N1CC(=O)N2[C@H](C1)[C@@H](c1ccc(C#CC(C)C)cc1)[C@@H]2CO | -17.8%
30 | Cc1ccc(-c2ccc([C@@H]3[C@H](CO)N4C(=O)CN(C(=O)NC(C)C)C[C@@H]34)cc2)cc1 | 16.7% [at 5 µM]
31 | COc1ccccc1NC(=O)N1CC(=O)N2[C@H](CO)[C@H](c3ccc(C#CC(C)C)cc3)[C@H]2C1 | 25.9% [at 5 µM]
32 | Cc1ccc(-c2ccc([C@H]3[C@@H](CO)N4C(=O)CN(C(=O)NC(C)C)C[C@@H]34)cc2)cc1 | 46.5%
33 | CCOc1ccc(-c2nc(CN3CCN(C(=O)Nc4ccccc4C(F)(F)F)CC3)c(C)o2)cc1 | 13.7% [at 2.6 µM]
34 | O=C(NCCc1csc(-c2ccccc2)n1)C1CCN(C(=O)COc2ccccc2)CC1 | -18.1% [at 0.68 µM]
35 | O=C(O)c1ccc(NC(=NCCc2ccccc2)N2CCN(c3ncnc4ccccc34)CC2)cc1 | 6.72%
36 | COc1ccc(NC(=O)Nc2ccc(-c3nc(-c4ccccc4)co3)cc2)cc1 | -14% [at 0.68 µM]
37 | CCOc1ccccc1-c1nc(CN(c2ccccc2)S(=O)(=O)c2ccccc2)c(C)o1 | 15.6%
38 | COc1ccccc1N(Cc1nc(-c2cccc(OC)c2OC)oc1C)S(=O)(=O)c1ccccc1 | 3.95%
39 | CCOc1ccccc1-c1nc(CN(c2ccccc2OC)S(=O)(=O)c2ccc(C)cc2)c(C)o1 | -6.32%
40 | COc1ccc(-c2nc(Cn3nnc(-c4nc(-c5ccccc5)no4)c3C)c(C)o2)cc1 | 11% [at 0.16 µM]
41 | Cc1ccc(NC(=O)Nc2ccc(-c3nc(-c4ccccc4)co3)cc2)cc1C | 24.4%
42 | Cc1cc(-n2nnc(C(=O)N3CCC(N4CCCCC4)CC3)c2-c2ccncc2)ccc1F | -34.1%
43 | Cc1ccccc1C(=O)N1CCC2(CC1)Nc1cc(F)ccc1-n1cccc12 | -6.16% [at 1.35 µM]
44 | COc1ccc(OCC(=O)N2CCC3(CC2)Nc2ccc(C)c(C)c2-n2cccc23)cc1 | -9.59% [at 2.6 µM]
45 | CCOC(=O)C1CCCN(c2nc(-c3ccc(Cl)cc3)nc3ccccc23)C1 (centres undefined) | 5.87% [at 0.35 µM]
46 | Cc1noc(C)c1S(=O)(=O)N1CSC[C@@H]1C(=O)NCCc1csc(-c2ccccc2)n1 | 13.2% [at 1.35 µM]
47 | Cc1cccc(NC(=O)Nc2ccc(-c3nc(-c4ccc(C)cc4C)co3)cc2)c1 | -13.9% [at 0.16 µM]
48 | COc1ccccc1-c1noc(-c2nnn(Cc3nc(-c4cccc(Cl)c4)oc3C)c2C)n1 | 9.3% [at 0.16 µM]
49 | CCc1nc(OCC(=O)Nc2ccccc2C(F)(F)F)c2ccccc2n1 | 15.4% [at 2.6 µM]
50 | Cc1ccc(-c2coc(-c3ccc(NC(=O)NCc4ccccc4)cc3)n2)c(C)c1 | 5.28% [at 0.16 µM]
51 | COc1ccc(-c2nc(Cn3nnc(-c4nc(-c5ccccn5)no4)c3C)c(C)o2)cc1 | -5.61% [at 10 µM]
52 | COc1ccccc1-c1nc(C)c(-c2ccc(SCc3ccccc3)nn2)s1 | -5.61% [at 0.68 µM]
53 | COc1ccc2c(c1)NC1(CCN(C(=O)c3ccc(Br)cc3)CC1)c1cccn1-2 | 15.6% [at 0.68 µM]
54 | O=C(NCCN1CCCC1)C1CCN(Cc2cc3ccccc3n2Cc2cccc(Cl)c2)CC1 | -8.03% [at 1.35 µM]

Row | Structure (SMILES) | max activity
55 | Cc1cccc(Cn2c(CN3CCC(C(=O)NCCCN4CCCC4=O)CC3)cc3ccccc32)c1 | 13.5%
56 | O=C(NCCCN1CCCC1=O)C1CCN(Cc2cc3ccccc3n2Cc2ccccc2)CC1 | -6.87% [at 2.6 µM]
57 | O=C(C1CCN(Cc2cc3ccccc3n2Cc2cccc(Cl)c2)CC1)N1CCCC1 | -6.26% [at 1.35 µM]
58 | Cc1ccc(Cn2c(CN3CCC(C(=O)N4CCCC4)CC3)cc3ccccc32)cc1 | 17.8% [at 2.6 µM]
59 | O=C(NCc1cccnc1)C1CCN(Cc2cc3ccccc3n2Cc2cccc(Cl)c2)CC1 | -5.31% [at 5 µM]
60 | CC(C)C(=O)Nc1ccc(-c2nc(-c3ccccc3)co2)cc1 | -22.2% [at 10 µM]
61 | Cc1ccc(OCC(=O)Nc2ccc(-c3nc(-c4cc(C)ccc4C)co3)cc2)cc1 | 6.76% [at 10 µM]
62 | CCc1ccccc1Nc1ncnc2c1cnn2-c1ccc(C)cc1C | 12.3% [at 0.68 µM]
63 | COc1ccc(OC)c(S(=O)(=O)N2CCC[C@@H]2C(=O)NCCc2csc(C)n2)c1 | 4.67%
64 | COc1cccc(-c2nc3c(s2)CN(S(=O)(=O)c2ccc(C(C)C)cc2)CC3)c1 | -7.98% [at 2.6 µM]
65 | Cc1cccc(-c2nc(Cn3nnc(-c4nc(-c5ccc(F)cc5)no4)c3C)c(C)o2)c1 | 16.4% [at 10 µM]
66 | OC[C@H]1O[C@@H](n2cnc3c(NC4CCCC4)nc(Cl)nc32)[C@H](O)[C@@H]1O | 22.4%
67 | Cc1ccc2[nH]c(C(=O)N3CCCC3)c(NC(=O)c3ccc(Cl)cc3)c2c1 | 45.1% [at 5 µM]
68 | COc1ccccc1-c1nc(Cn2nnc(-c3nc(-c4ccc(C)c(C)c4)no3)c2C)c(C)o1 | 8.96% [at 0.68 µM]
69 | Cc1cccc(C(=O)Nc2c(C(=O)N3CCN(c4ccccn4)CC3)[nH]c3ccc(C)cc23)c1 | -10.7% [at 5 µM]
70 | CN(C)CCOCC12CCCOC1CCN(C(=O)c1cccn1C)C2 (centres undefined) | 9.21%
71 | O=C(CC1Nc2c3ccccc3nc(=S)n2C1=O)NC1CCCCC1 (centres undefined) | 24.9% [at 0.68 µM]
72 | O=C(Cn1c(=O)c(S(=O)(=O)c2ccccc2)cc2ccccc21)NCc1ccco1 | 8.5% [at 0.16 µM]
73 | O=C(C1CCN(Cc2cc3ccccc3n2Cc2cccc(F)c2)CC1)N1CCCC1 | 8.62%
74 | O=C(NCc1cccnc1)C1CCN(Cc2cc3ccccc3n2Cc2ccccc2)CC1 | 21.3% [at 1.35 µM]
75 | CCN1CCCC1CNC(=O)C1CCN(Cc2cc3ccccc3n2Cc2ccccc2C)CC1 (centres undefined) | 14% [at 2.6 µM]
76 | Cc1cccc(Cn2c(CN3CCC(C(=O)NCc4cccnc4)CC3)cc3ccccc32)c1 | 15.7% [at 10 µM]
77 | CCN1CCCC1CNC(=O)C1CCN(Cc2cc3ccccc3n2Cc2ccc(Cl)cc2)CC1 (centres undefined) | 9.45%
78 | CCN1CCCC1CNC(=O)C1CCN(Cc2cc3ccccc3n2Cc2cccc(Cl)c2)CC1 (centres undefined) | 22% [at 10 µM]
79 | O=C(NCc1cccnc1)C1CCN(Cc2cc3ccccc3n2Cc2cccc(F)c2)CC1 | 12.1% [at 0.16 µM]
